The campaign covered roughly 190,000 compounds. About 1,900 (1%) were called active.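 The calls were made as follows: active = percentage of spot-positive cells more than 3 SD above its plate mean, without a fluorescence outlier flag or 80% toxicity; inconclusive = no clear call, values can overlap the other calls; inactive = the rest.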 The sample as a whole holds a higher share of actives than the screen did.
Test: autophagy modulators in MEF cells, primary screen, imaging, high-content, MEF GFP-LC3 (AID 463193);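 as to % cells with GFP-LC3 spots: spot-positive cell cutoff set from DMSO-treated cells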
Conditions: MEF GFP-LC3 puncta imaging, at 10 µM; % cells with GFP-LC3 spots: stronger effect = higher value; toxicity: measured here: cell loss, nuclei count

Row | SMILES | % cells with GFP-LC3 spots | toxicity [%]
1 | Cc1ccc(NC(=O)c2oc3ccccc3c2C)c([N+](=O)[O-])c1 | 13.1% (active) | 22.2
2 | CCCC(=O)n1nc(-c2ccccc2)nc1N | 10.8% (inactive) | -5.17
3 | CC1c2nc3ccccc3n2C(CC(=O)NCCCN2CCOCC2)C(=O)N1Cc1ccccc1 (configuration not stated) | 6.3% (inactive) | -3.99
4 | C=CCNC(=O)CCCC(=O)NCC=C | 17.9% (active) | 1.29
5 | Fc1cc(Br)ccc1NC(=S)Nc1cccnc1 | 4.97% (inactive) | -1.9
6 | CCCc1[nH]nc2c1C(c1c(C)nn(-c3ccccc3)c1Cl)C(C#N)=C(N)O2 (configuration not stated) | 16.1% (inactive) | 24.7
7 | CC(C)NC(=O)NCCCCCCS(C)=O (configuration not stated) | 22.5% (inactive) | 23.6
8 | CC1=CC(=C(C#N)c2nc3ccccc3s2)C=C(C)N1c1ccc(F)cc1F | 27.8% (active) | 15.8
9 | Nc1nonc1-c1nc2ccccc2n1CCC(=O)O | 6.83% (inactive) | 0.889
10 | CC(C)C(=O)Nc1c(O)c2ccccc2[nH]c1=O | 0.457% (inactive) | 5.73
11 | CCOc1ccccc1/C=c1\sc2nc(-c3ccco3)nn2c1=O | 23.9% (active) | -24.1
12 | O=C(Cc1cccc2ccccc12)Nc1ccc2oc(-c3ccccc3)nc2c1 | 7.49% (inactive) | 12.1
13 | CCN1C(=O)/C(=C\N2CCN(c3ccccc3)CC2)SC1=S | 1.26% (inactive) | -4.66
14 | O=C1CCCN1CCCNC(=S)Nc1ccc(F)c(Cl)c1 | 9.25% (inactive) | 10.7
15 | Cc1ccc(SC(C)C(=O)NCc2ccc(F)cc2)cc1 (configuration not stated) | 0.143% (inactive) | -15
16 | CN(C)CCNC(=O)Cc1ccc([N+](=O)[O-])cc1 | 4.19% (inactive) | 2.43
17 | COc1ccc(C(=O)Nc2ccc(NC(=O)C(C)C)nc2)cc1 | 4.13% (inactive) | -1.69
18 | COc1ccc([C@H]2[C@H](C(C)=O)N3N=Cc4ccccc4C3C23C(=O)OC(C)(C)OC3=O)cc1 (some centres not stated) | 3.81% (inactive) | -2.15
19 | COc1ccc(S(=O)(=O)Nc2c(C)n(C)n(-c3ccccc3)c2=O)cc1 | 4.67% (inactive) | 4.21
20 | CCc1ccc(Oc2coc3cc(OC(=O)c4cc5ccccc5oc4=O)ccc3c2=O)cc1 | 1.87% (inactive) | -5.27
21 | COc1ccc(C(=O)Nc2cccc(S(C)(=O)=O)c2)cc1 | 7.34% (inactive) | 2.69

Row | SMILES | % cells with GFP-LC3 spots | toxicity [%]
22 | Cc1ccc(-n2c(O)c(C=Nc3ccc(S(=O)(=O)Nc4ncccn4)cc3)c3ccccc3c2=O)cc1C | 3.56% (inactive) | -8.78
23 | COc1cc(N=Cc2c(O)[nH]c3ccccc23)cc(OC)c1OC | 1.9% (inactive) | 14.8
24 | Cc1cc2c(C)nc(N/N=C/c3ccccc3)nc2o1 | 16.3% (inactive) | 2.3
25 | COCCNc1nc2nonc2nc1N(C)Cc1ccc(C)cc1 | 1.24% (inactive) | -31.9
26 | CCN(CC)C(=O)CSc1nnc(C2CCCCC2)o1 | 4.79% (inactive) | -0.426
27 | CC(Nc1nc(N2CCOCC2)nc2ccccc12)c1ccccc1 (configuration not stated) | 0.846% (inactive) | 11.2
28 | NC(=S)N/N=C/c1ccc([N+](=O)[O-])cc1 | 8.24% (inactive) | 23.5
29 | COCCN(CCOC)C(=S)Nc1ccccc1Cl | 8.84% (inactive) | -8.3
30 | CC1=NN(C(=O)CCCc2ccccc2)C(O)(C(F)(F)F)C1 (configuration not stated) | 4.12% (active) | 3.92
31 | COc1ccc(CCn2nnnc2C(c2ccccc2)N2CCN(C)CC2)cc1OC (configuration not stated) | 22.3% (inactive) | -9.31
32 | CC(=O)N/C(=C/c1ccc(Cl)cc1)C(=O)NCCc1c[nH]c2ccccc12 | 1.94% (inactive) | -16.7
33 | CCOCCCNC(=O)C(NC(=O)c1ccccc1O)c1ccccc1 (configuration not stated) | 5.35% (inactive) | -34
34 | O=C(NNC1CC(=O)N(c2cccc(Cl)c2)C1=O)c1cccnc1 (configuration not stated) | 14.6% (inactive) | -11.8
35 | CC(Nc1nc(N2CCN(CCO)CC2)nc2ccccc12)c1ccccc1 (configuration not stated) | 30.9% (inactive) | 23.9
36 | O=C(O)CCN(Cc1ccccc1)S(=O)(=O)c1c(Cl)cccc1Cl | 1% (inactive) | 7.07
37 | CCO[C@@H]1OC(C(N)=O)=C[C@H](c2ccc(Br)cc2)[C@H]1CCCO | 18.2% (inactive) | 10.9
38 | Cc1ccc(Nc2ccccc2N)cc1 | 78% (active) | 27.6
39 | CCn1c(=N)c(C(=O)NCCCOC)cc2c(=O)n3cccc(C)c3nc21 | 6.38% (inactive) | 16.3
40 | CCCc1[nH]nc2c1C(c1ccc(Br)s1)C(C#N)=C(N)O2 (configuration not stated) | 13.3% (active) | 8.15
41 | CN(C)Cc1ccccc1C1(O)c2ccccc2CSc2ccccc21 (configuration not stated) | 12% (active) | -6.62
